Sampled rows, rich in hits. Any-hit rate of the full collection: about 10%.
HP1b binding inh: HTS for Inhibitors of HP1-beta Chromodomain Interactions with Methylated Histone Tails | Chromobox protein homolog 1 (Homo sapiens), P83916 | AlphaScreen HP1-beta / biotin-H3K9me3 peptide binding | Potency, µM (series often up to 114 µM), without a hit: at the highest dose activity change, negative = inhibition, actives largely listed as inhibitors | 390,000 tested, 0.56% active | AID 540317, 2011; also: nearly all actives have a fitted effect of over 70% in size
Target sequence (P83916 whole entry, looked up): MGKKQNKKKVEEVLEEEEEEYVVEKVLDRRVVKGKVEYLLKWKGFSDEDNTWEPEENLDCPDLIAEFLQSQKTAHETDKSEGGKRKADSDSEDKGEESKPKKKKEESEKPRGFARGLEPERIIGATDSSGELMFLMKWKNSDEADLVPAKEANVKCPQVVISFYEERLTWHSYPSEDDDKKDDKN
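HP1-beta protein (50 nM final) preincubated 30 min at room temperature with biotinylated H3(1-18)K9me3 peptide (50 nM) in PBS pH 7.4, 0.01% Tween-20, then compound added for 30 min. AlphaScreen streptavidin donor/nickel chelate acceptor beads (10 ug/mL final), 30 min dark, luminescence read.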
JMJD2A Tudor: qHTS Assay for Inhibitors of JMJD2A-Tudor Domain | AlphaScreen JMJD2A-Tudor / H3K4me3 peptide binding | Potency, µM (titrated, usually from 114 µM), without a hit: top-dose activity change, negative = inhibition, hits mostly inhibitors | 390,000 tested, 4.4% active | AID 504339, 2011; also: % is scaled to controls: 0 for no effect and ±100 for the full control effect; nearly all actives have a fitted effect of over 50% in size
L3MBTL1 inh: qHTS Assay for the Inhibitors of L3MBTL1; AlphaScreen L3MBTL1–H3K9me1 peptide binding; Potency, µM (top dose mostly 57.1 µM), for inactives: at the top dose activity, negative = inhibition, hits mostly inhibitors; 230,000 tested, 0.66% active; AID 485360, 2010; also: % is scaled to controls: 0 for no effect and ±100 for the full control effect; nearly all actives have a fitted effect of over 60% in size
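First, the protein-peptide complex forms for 30 min at room temperature (L3MBTL1 50 nM, biotinylated H3K9me1 peptide 75 nM). Next, compounds are pin-transferred and incubated 30 min. Finally, AlphaScreen beads are added and read after 30 min.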
GLS inh: qHTS for Inhibitors of Glutaminase (GLS). Glutaminase kidney isoform, mitochondrial (Homo sapiens), O94925. 410,000 tested, 0.21% active. Potency, µM (series often up to 45.5 µM), without a hit: top-dose activity change, negative = inhibition, hits mostly inhibitors. AID 624170, 2012. GLS enzymatic activity, qHTS titration; also: % is scaled to controls: 0 for no effect and ±100 for the full control effect
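hKGA; 45 mM KH2PO4 pH 8.2 + 0.02% Tween-20; cpd via pin tool; 1 mM Gln soln; GluOx/HRP/Amplex Red; RT 30 min; fluor. t0 & final.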
BAZ2B inh: qHTS Assay for Inhibitors of BAZ2B | 360,000 tested, 4.4% active | Bromodomain adjacent to zinc finger domain protein 2B (Homo sapiens), Q9UIF8 | AlphaScreen BAZ2B-H3K14Ac peptide displacement | Potency, µM (doses to about 114 µM), without a hit: top-dose activity change, negative = inhibition, usual class: inhibitors; also: % is scaled to controls: 0 for no effect and ±100 for the full control effect; nearly all actives have a fitted effect of over 60% in size
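AlphaScreen luminescence quantifies BAZ2B engagement of H3K14Ac peptide; the protein and biotinylated peptide are both at 50 nM final, buffer PBS pH 7.4 with 0.01% Tween-20, all steps at room temperature.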
G9a block: qHTS Assay for Inhibitors of Histone Lysine Methyltransferase G9a | Potency, µM (top dose mostly 102 µM), inactives show at the top dose activity, negative = inhibition, actives largely listed as inhibitors | 350,000 tested, 8.8% active | G9a H3K9 monomethylation, AlphaScreen, 2 h | Histone-lysine N-methyltransferase EHMT2 (Homo sapiens), Q96KQ7; also: % is scaled to controls: 0 for no effect and ±100 for the full control effect; nearly all actives have a fitted effect of over 75% in size
Target sequence (Q96KQ7 913-1193 limits assumed): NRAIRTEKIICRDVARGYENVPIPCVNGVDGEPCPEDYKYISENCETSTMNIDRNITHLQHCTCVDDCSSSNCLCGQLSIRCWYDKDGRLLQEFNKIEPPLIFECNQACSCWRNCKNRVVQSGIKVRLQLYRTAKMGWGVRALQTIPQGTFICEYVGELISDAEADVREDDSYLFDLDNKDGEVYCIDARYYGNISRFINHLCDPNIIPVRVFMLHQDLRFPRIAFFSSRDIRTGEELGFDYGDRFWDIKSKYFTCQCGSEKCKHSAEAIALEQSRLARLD
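G9a (20 nM) preincubated 15 min RT with compounds, then 500 nM biotinylated H3K9 peptide and 20 uM SAM added; 2 h RT reaction. Monomethyl-H3K9 product detected by AlphaScreen with anti-H3K9me1 antibody, streptavidin donor and anti-rabbit IgG acceptor beads.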
The depositor's hits bear a star; ? = inconclusive; . = no result shown; [ ] = dose if it differs, or a comment. Calls follow the shape of the dose curve; as a rule, active = well fitted curve in the direction sought with a large enough effect; inconclusive = small, poorly fitted or top-dose-only effect, or another doubt; inactive = no such curve, though single readings can be large; an effect the other way counts as inactive or inconclusive. Potency is read from the fitted curve at half-maximal effect.

SMILES	HP1b binding inh	JMJD2A Tudor	L3MBTL1 inh	GLS inh	BAZ2B inh	G9a block
Cc1ccc2[nH]c(=O)c3cc(C(=O)NCc4cccc(Cl)c4)sc3c2c1	64.3%	-3.6%	.	-3.4%	12.2%	-2.7%[59 µM]
Cc1ccc(N2C(=O)[C@@H]3[C@H](C2=O)[C@H]2C=CC=NN2[C@@H]3C(=O)Nc2ccccc2)cc1	-17.1%	-10.8%[57.1 µM]	-8.1%	5.5%	-28.9%	7.08µM*
Cc1cc2c(s1)c1cnn(Cc3cccc(C(F)(F)F)c3)c(=O)c1n2C	.	-28.1%	.	.	.	.
Nc1c(-c2cccc([N+](=O)[O-])c2)nc2ccccn12	-11.5%	-34.7%	-8.2%	18.7%	?	79.4µM*
Cc1c(Cl)cnc(NC(=O)COC(=O)c2ccc3ncsc3c2)c1Cl	0.0%	?	?	0.0%	50.1µM*	?
COc1ccc(-c2csc(Nc3cc(C)ccn3)n2)cc1OC	-36.4%	?	-13.9%	-22.3%	?	39.8µM*
CCn1cc(C(=O)NCCN(CC(C)C)CC(C)C)c(=O)c2cc(S(=O)(=O)N(C)C3CCCCC3)ccc21	22.3%	-11.7%	.	-6.6%	.	-4.8%[59 µM]
Cc1ccc(S(=O)(=O)NC(C(=O)Oc2ccc3c(C)c(Cl)c(=O)oc3c2)c2ccccc2)cc1 (stereo not given)	28.5%	-1.4%	0.8%	5.0%	-4.3%	7.94µM*
CCN1CCN(c2ccc(S(=O)(=O)N3CCOCC3)cc2NC(=O)CC(C)C)CC1	43.6%	-9.8%	3.9%	-3.1%	-23.0%	0.5%[12.7 µM]
CCOC(=O)c1c(NC(=O)COc2ncnc3ccccc23)sc(C)c1C	24.4%	-17.2%	3.0%	9.6%	4.2%	10.7%[59 µM]
COc1ccc(C(=O)NCc2nnc(SCC(=O)c3ccccc3)o2)cc1	40.2%	-2.3%	.	4.3%	-19.2%	10.0%[59 µM]
Cc1ccc(C(=O)NNC(=O)c2csc(N3CCOCC3)n2)o1	28.8%	?	-4.4%	20.7%	?	-3.4%[0.501 µM]
COCCCNC(=O)c1ccc(N2CCCC2)c(NS(=O)(=O)c2ccc(C)cc2)c1	35.3%	-35.8%	16.0%	13.7%	?	7.94µM*
O=C(NCCCN1CCCCC1)c1ccc2c(c1)NC(=O)c1ccccc1S2	20.5%	-18.7%	.	-6.8%	-4.4%[57.1 µM]	50.1µM*
OCc1cc2c(cn1)[nH]c1ccccc12	.	.	.	.	.	37.2%[59 µM]
O=C1c2ccccc2C(=O)N1c1cccc(-c2csc(Nc3ccc4c(c3)OCO4)n2)c1	.	.	-29.5%	.	?	8.91µM*
CN1C(=O)c2ccccc2Sc2ccc(NC(=O)c3ccc(C#N)cc3)cc21	28.9%	-14.3%	.	-12.1%	-11.3%	-2.6%[59 µM]
Cc1ccc(CNC(=O)c2ccc3c(c2)NC(=O)C(CS(=O)(=O)Cc2ccc(F)cc2)N3)cc1 (stereo not given)	-3.0%	-6.1%	.	12.6µM*	8.0%[57.1 µM]	?
CCOC(=O)COc1ccc(Br)cc1/C=C1\SC(N)=NC1=O	4.4%	-31.9%	11.3%	0.8%	?	.
CC(=O)COc1nc2c(c(-c3ccco3)c1C#N)CCc1ccccc1-2	9.2%	22.4%	23.7%	-1.3%	-16.2%	44.7µM*
NC(Cc1ccc(O)c([N+](=O)[O-])c1)C(=O)O (stereo not given)	-5.5%	?	-0.2%	3.5%	50.1µM*	?
Cc1ccc(C(C2=C(O)CC(C)(C)CC2=O)C2C(=O)CC(C)(C)CC2=O)s1 (stereo not given)	32.1%	-15.3%	1.9%	30.8%	-21.2%	?
O=C(C[n+]1cc(Br)cc(Br)c1)c1ccc(-c2ccccc2)cc1	16.7%	?	.	3.0%	?	25.1µM*
CC(=O)c1nn(-c2ccc(OC(F)(F)F)cc2)nc1Nc1ccc(Cl)cc1	20.4%	-10.4%	.	-0.2%	2.5%	-3.5%[59 µM]

From PubChem BioAssay
